High-throughput results (PubChem)
Cdc42 wt – modulators (inhibitors or activators) of GTP binding to human Cdc42 wildtype; GST-Cdc42 beads, Bodipy-GTP binding, flow cytometry; actives lie on both sides; P60953; actives 0.2% (n = 190,000); percent activity (GTP binding), % at 10 µM;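 active = percent activity GTP binding at least 20 points away from the 100% baseline, either down as inhibitor or up as activator; inconclusive = compound flagged as likely green fluorescent from well-wide comparison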;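 also: median bead fluorescence of bound Bodipy-FL-GTP at 100 nM; below 100% means less GTP binding so inhibitor and above means activator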
Target sequence (P60953 whole entry, looked up): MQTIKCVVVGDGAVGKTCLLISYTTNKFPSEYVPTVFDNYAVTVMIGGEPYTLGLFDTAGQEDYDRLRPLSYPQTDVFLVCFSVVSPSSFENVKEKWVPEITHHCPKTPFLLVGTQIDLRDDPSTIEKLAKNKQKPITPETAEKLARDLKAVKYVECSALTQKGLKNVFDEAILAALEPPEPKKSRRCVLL
Rac1 mut GTP – human Rac1 activated mutant GTP binding change; P63000; GST-Rac1 activated beads, fluorescent GTP binding, flow cytometry; actives lie on both sides; 100% means binding = to untreated wells; actives 0.11% (n = 190,000); percent activity (GTP binding), % at 10 µM;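 active = GTP binding at least 20 percentage points away from the 100% baseline, in either direction, so actives lie on both sides; inconclusive = Compound likely fluorescent itself, or too few beads counted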
Rab7 wt modul – dog Rab7 wildtype GTP binding, inhibitors and activators; actives 0.055% (n = 190,000); GST-Rab7 beads, fluorescent GTP binding, flow cytometry; actives lie on both sides; untreated = 100%, excess cold GTP = 0%; GTP binding activity (percent of control), % at 10 µM; AID 758;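 active = fluorescent GTP binding to Rab7 beads changed by at least 20 points from the 100% baseline, either direction, mostly lower; inconclusive = compound itself probably fluorescent, or too few beads counted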;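 also: median green fluorescence of bound Bodipy-FL-GTP per Rab7 bead population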
Rac1 wt GTP bind – human Rac1 wildtype GTP binding, inhibitors and activators; P63000; GTP binding activity (% of control), % at 10 µM; GST-Rac1 beads, fluorescent GTP binding, flow cytometry; actives lie on both sides; 0 = cold GTP competed, 100 = untreated; actives 0.27% (n = 190,000); AID 757;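 active = GTP binding activity at least 20 points away from the 100% control level, either lower or higher; inconclusive = compound flagged as likely green fluorescent, judged across all proteins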
Rab2A wt mod – changes GTP binding to wildtype dog Rab2A, up or down. P61105. GST-Rab2 wt beads, Bodipy-GTP binding, flow cytometry. GTP binding activity, % at 10 µM. actives 0.19% (n = 190,000);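 active = GTP binding activity at least 20 points away from 100%, either lowered or raised; inconclusive = signal likely due to the compound's own green fluorescence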
HRas wt GTP – human HRas wildtype GTP binding, change in either direction; P01112; GST-Ras wt beads, Bodipy-FL-GTP binding, flow cytometry; actives lie on both sides; GTP binding activity, % at 10 µM; actives 0.14% (n = 190,000); AID 759;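 active = GTP binding activity at least 20% away from the 100% baseline, either lowered as inhibitor or raised as activator; inconclusive = flagged as likely green fluorescent, judged across all proteins in the well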
Target sequence (P01112 whole entry, looked up): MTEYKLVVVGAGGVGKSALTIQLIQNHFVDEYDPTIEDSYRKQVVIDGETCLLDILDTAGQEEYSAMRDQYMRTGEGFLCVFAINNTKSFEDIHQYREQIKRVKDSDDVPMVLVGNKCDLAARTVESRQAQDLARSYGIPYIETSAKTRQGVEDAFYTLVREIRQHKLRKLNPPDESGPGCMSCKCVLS
Each line names hits and unclear results; the compound was inactive in the other large screens; [ ] = another dose, or the depositor's remark. Hits are enriched below; roughly 0.37% of the tested compounds scored in any of these assays.

O=C(NCCc1ccc(Cl)cc1)C1CCC(CNc2nc(=S)[nH]c3ccccc23)CC1 (configuration not stated)	none
COc1ccc(C(=O)CSc2ccc3nnc(-c4cccnc4)n3n2)cc1	none
CCN(CC)C(=O)Cn1nnc(-c2ccc(S(C)(=O)=O)cc2)n1	none
O=C(O)c1cc(N2N=C(C(F)(F)F)/C(=C/C=C/c3ccco3)C2=O)ccc1Cl	Cdc42 wt 79, Rac1 mut GTP 76
Cc1ccc(/C=N/NC(=O)c2ccc(Cn3cc([N+](=O)[O-])cn3)o2)cc1	none
COc1ccc2cc(C)c3nnc(SCc4cccnc4)n3c2c1	Cdc42 wt 79
O=c1cc(-c2ccccc2)n(S(=O)(=O)c2ccccc2)o1	none
CCOC(=O)Cn1nnnc1C(C(C)C)N(Cc1cccs1)Cc1cc2cc(C)ccc2[nH]c1=O (configuration not stated)	Cdc42 wt 75.0
NS(=O)(=O)c1ccc(N2N=C(c3ccccc3)CC2c2ccc(F)cc2)cc1 (configuration not stated)	none
CCOC(=O)Cn1nnnc1C(CC)N(Cc1cccs1)Cc1cc2cc(C)ccc2[nH]c1=O (configuration not stated)	none
Cc1c(Cl)c([N+](=O)[O-])nn1Cc1ccc(C(=O)N/N=C\c2ccccn2)o1	Rac1 wt GTP bind 75
COc1cc(/C=N/NC(=O)C(Cc2c[nH]c3ccccc23)NC(=O)OCC(C)C)cc([N+](=O)[O-])c1O (configuration not stated)	none
CCOC(=O)CSc1n[nH]c(NC(=O)c2cccc(C(F)(F)F)c2)n1	none
O=c1c2ccccc2nc2c3ccccc3c(NCc3ccccn3)nn12	Cdc42 wt 75, Rac1 wt GTP bind 65, Rab2A wt mod 74, HRas wt GTP 76
COc1cc(C(=O)Nc2cccc3ncccc23)cc(OC)c1OC	none
COc1cccc(OC)c1-c1nn2c(-c3cc(-c4ccccc4)n[nH]3)nnc2s1	Cdc42 wt 179[activator], Rac1 mut GTP inconclusive, Rab7 wt modul inconclusive, Rac1 wt GTP bind 206[activator], Rab2A wt mod 167[activator], HRas wt GTP 162[activator]
CN(C)/C=C(\C#N)C(=O)Nc1ccc(O)cc1F	none
CCC(C(=O)NC1CCCC1)N(C(=O)Cn1nnc(-c2ccc(C)o2)n1)c1cnc2ccccc2c1 (configuration not stated)	Rac1 wt GTP bind 125.0[activator]
N#C/C(=C/c1ccc(-c2cc(C(=O)O)cc(C(=O)O)c2)o1)c1nc2ccccc2s1	Cdc42 wt 71, Rac1 mut GTP 77, Rac1 wt GTP bind 70, Rab2A wt mod 67, HRas wt GTP 75
COc1ccc(N(C)C2=NS(=O)(=O)c3ccccc32)cc1	none
COc1cccc(N(CC(=O)N/N=C(\C)c2cccs2)S(C)(=O)=O)c1	none
O=C(Nc1nc(-c2ccc(S(=O)(=O)N3CCCC3)cc2)cs1)c1cccs1	Cdc42 wt 71.0, Rab2A wt mod 70.0, HRas wt GTP 71.0
CSc1nc(Cc2ccccc2)cc(=O)[nH]1	Cdc42 wt 120[activator], Rac1 mut GTP 122[activator], Rac1 wt GTP bind 127[activator], Rab2A wt mod 120[activator]
CCOC(=O)c1nc(NCc2cccnc2)c2ccccc2n1	none
CCN(CC)S(=O)(=O)c1ccc2oc(C(=O)N3CCc4ccccc4C3)c(C)c2c1	Rac1 wt GTP bind 128.0[activator]
O=C(O)CSc1ccc2nnc(-c3cccnc3)n2n1	Rac1 wt GTP bind 78
COc1cc(/C=N/NC(=O)C(Cc2c[nH]c3ccccc23)NC(=O)OCc2ccccc2)cc([N+](=O)[O-])c1O (configuration not stated)	Rac1 wt GTP bind 78.0, Rab2A wt mod 77.0
CC(Sc1nnc(NC2CCCCC2)s1)C(=O)Nc1ccc2c(c1)C(=O)c1ccccc1C2=O (configuration not stated)	Rac1 wt GTP bind 75, Rab2A wt mod 77
COc1cc(/C=N/Nc2ccccc2C(F)(F)F)ccc1O	none
Cn1c(=O)c2cc(S(=O)(=O)NCCC(=O)NCc3ccccc3Cl)ccc2n(C)c1=O	Cdc42 wt 68, Rab2A wt mod 64, HRas wt GTP 68
O=C(CCN1CCCCC1)c1ccc2c(c1)OCCO2	none
O=C(c1ccc2c(=O)n(-c3ccccc3)c(=O)[nH]c2c1)N1CCN(c2ccc(F)cc2)CC1	none
COc1ccc(C(=O)N[C@H](C(=O)OCc2cc(=O)oc3cc(C)ccc23)C(C)C)cc1	Cdc42 wt 33.0, Rac1 mut GTP 33.0, Rab7 wt modul 20.0, Rac1 wt GTP bind 33.0, Rab2A wt mod 31.0, HRas wt GTP 37.0
COc1cc(/C=N/Nc2nncn2/N=C/c2ccc(O)c(OC)c2)ccc1O	Cdc42 wt 77.0, Rac1 wt GTP bind 75.0, Rab2A wt mod 79.0, HRas wt GTP 76.0
CC1=C/C(=N\Nc2ccccc2[N+](=O)[O-])CC(C)(C)C1	none
Nc1nc2c(c(=O)[nH]1)C(c1cccc3ccccc13)C1=C(N2)c2ccccc2C1=O (configuration not stated)	Cdc42 wt 79.0, Rac1 wt GTP bind 74.0, Rab2A wt mod 79.0
COc1cc(SC#N)ccc1N=Cc1c(C)[nH]n(-c2ccc(Cl)cc2)c1=O	none
CCSc1nc2nc(C)cc(C)n2n1	none
CCCCn1c(O)c(/C=C/C=C/C=Nc2ccccc2)sc1=S	Rac1 mut GTP 78
CCCCOC(=O)CSC(=S)N(C)Cc1cccs1	none
COc1ccc(-c2cc(C(F)(F)F)c3c(n2)sc2c(O)cc(=O)[nH]c23)c(OC)c1	Rab2A wt mod 78.0
COc1ccccc1-c1c(C)[nH]n2c(=O)c(Cc3ccccc3)c(C)nc12	none
O=c1ccn(-c2cccc(C(F)(F)F)c2)nc1-c1ccn(-c2cccc(Cl)c2)n1	none
Cc1cc(C)c(C)c(C(=O)c2ccccc2C(=O)O)c1C	Cdc42 wt 132.0[activator], Rac1 mut GTP 129.0[activator], Rac1 wt GTP bind 150.0[activator], Rab2A wt mod 123.0[activator], HRas wt GTP 120.0[activator]
O=C(Nc1ccc2nc(-c3cccs3)[nH]c2c1)c1cccs1	Cdc42 wt 75.0, Rac1 wt GTP bind 76.0, Rab2A wt mod 77.0, HRas wt GTP 75.0
Clc1ccc(CN(Cc2ccc(Cl)cc2)c2nn[nH]n2)cc1	Rac1 mut GTP 77
COc1cc(/C=C2\SC(c3ccccc3)=NC2=O)cc(Cl)c1O	Cdc42 wt 78, Rab2A wt mod 77
COc1cc(NC(=O)c2cccs2)c(OC)cc1NC(=O)CCC(=O)Nc1cccc2ncccc12	Cdc42 wt 74.0, Rac1 wt GTP bind 67.0, Rab2A wt mod 71.0, HRas wt GTP 73.0
Cc1cc(OCCCCn2ccnc2)cc(C)c1Cl	none
COc1ccc(-c2cc(-c3ccccc3)c(C#N)c(=S)[nH]2)cc1	Cdc42 wt 79
CC(=O)c1ccc(N2CCN(C(=O)c3ccc4c(=O)n(-c5ccccc5)c(=O)[nH]c4c3)CC2)cc1	Rac1 wt GTP bind 121.0[activator]
